KCNQ2 pot: enhances the rat KCNQ2 potassium channel | O88943 | CHO-K1 KCNQ2, FluxOR thallium flux fluorescence; stronger effect = higher value | B-score at 10 µM | 310,000 tested, 0.54% active | AID 2239;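 active means fluorescence ratio B-score at least 3 SD of library B-scores, with initial fluorescence B-score within 3 of them, cut at about 5.3 in these data; same plate scores as AID 2156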;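 further: B-score of peak minus minimum over baseline fluorescence ratio after K+ and Tl+ stimulus; positive B-score means potentiation of KCNQ2 with more thallium influx and brighter signal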
KCNQ2 inh: blocks the rat KCNQ2 potassium channel; CHO-K1 KCNQ2, FluxOR thallium flux, 20 min; stronger effect = lower value; B-score at 10 µM; AID 2156; O88943; 310,000 tested, 1.1% active;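 active means fluorescence ratio B-score at most minus 3 library SDs, with starting brightness B-score within 2 library SDs, cut at about -5.5 in these data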
Kir21 confirm: confirmation of mouse Kir2.1 potassium channel inhibitors; 2,300 tested, 41% active; shares compounds with KCNQ2 pot; Kir2.1-expressing cells, FluxOR thallium flux fluorescence; stronger effect = lower value; Tl flux remaining, % of negative control (stronger effect = lower value), % at 10 µM; AID 2032;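 active means Primary-screen hit whose thallium flux fell at least 3 control SD below untreated wells in both duplicates, with normal baseline fluorescence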
HEK293 ctr: parental HEK293 activity in Kir2.1 inhibitor counter-screen; shares compounds with KCNQ2 pot; parental HEK293 cells, FluxOR thallium flux fluorescence; 0% = unstimulated blank wells; FluxOR signal as % of negative control (100 = no effect), % at 10 µM; 2,300 tested, 19% active; AID 2105;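 active means dye signal at least 3 control SD above or below untreated wells in both duplicates, raw fluorescence within 3, either direction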;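 further: percent is based on the flux ratio of peak minus minimum fluorescence over baseline F0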
CHO-K1 Tl ctr: counter-screen for KCNQ2 potentiators: effect in parental CHO-K1 cells; shares compounds with KCNQ2 pot; FluxOR thallium flux fluorescence; zero = vehicle mean+3SD, 100% = vehicle-minus-blank window; activity increase over 3SD of controls, % at 10 µM; 1,200 tested, 43% active; AID 2282;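 active means signal rise of at least 3 SD above the untreated control mean, in both duplicate wells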;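 further: counter screen of KCNQ2 potentiator hits so any rise reflects channel-independent effects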
KCNQ1 pot spec: selectivity of KCNQ2 potentiators: effect on human KCNQ1 | AID 2283 | 1,200 tested, 28% active | shares compounds with KCNQ2 pot | CHO KCNQ1 stable, FluxOR thallium flux fluorescence; beyond 3SD, as % of vehicle-control signal | activation over 3SD threshold, % at 10 µM;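 active means fluorescence ratio rise of at least 3 SD of vehicle wells above their mean, in both replicate wells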
KCNQ2 pot confirm: rat KCNQ2 channel potentiator confirmation | potentiation, less the hit threshold, % at 10 µM | shares compounds with KCNQ2 pot | 1,200 tested, 68% active | CHO-KCNQ2 cells, FluxOR thallium flux fluorescence;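 active means fluorescence ratio rising 3 SD or more over the vehicle control mean in both replicates, plus primary screen hit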;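 further: peak minus minimum thallium fluorescence divided by baseline after K/Tl stimulus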
Kir21 spec: tests whether KCNQ2 potentiators also affect mouse Kir2.1 | shares compounds with KCNQ2 pot | activity over 3SD threshold, % at 10 µM | AID 2345 | 1,200 tested, 2% active | HEK293 Kir2.1, FluxOR thallium flux fluorescence;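 active means fluorescence ratio rise of at least 3 SD above the vehicle-control mean, seen in both replicates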
KCNQ2 W236L pot: rat KCNQ2 W236L mutant potentiation by KCNQ2 potentiators; shares compounds with KCNQ2 pot; CHO KCNQ2-W236L, automated patch clamp current; current increase over 3SD of negative controls (%), stronger effect = higher value, % at 25 µM; 940 tested, 10% active;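 active means current increase at least 3 SD of the untreated controls above them in both duplicate recordings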
Target sequence (O88943 whole entry W236L, looked up): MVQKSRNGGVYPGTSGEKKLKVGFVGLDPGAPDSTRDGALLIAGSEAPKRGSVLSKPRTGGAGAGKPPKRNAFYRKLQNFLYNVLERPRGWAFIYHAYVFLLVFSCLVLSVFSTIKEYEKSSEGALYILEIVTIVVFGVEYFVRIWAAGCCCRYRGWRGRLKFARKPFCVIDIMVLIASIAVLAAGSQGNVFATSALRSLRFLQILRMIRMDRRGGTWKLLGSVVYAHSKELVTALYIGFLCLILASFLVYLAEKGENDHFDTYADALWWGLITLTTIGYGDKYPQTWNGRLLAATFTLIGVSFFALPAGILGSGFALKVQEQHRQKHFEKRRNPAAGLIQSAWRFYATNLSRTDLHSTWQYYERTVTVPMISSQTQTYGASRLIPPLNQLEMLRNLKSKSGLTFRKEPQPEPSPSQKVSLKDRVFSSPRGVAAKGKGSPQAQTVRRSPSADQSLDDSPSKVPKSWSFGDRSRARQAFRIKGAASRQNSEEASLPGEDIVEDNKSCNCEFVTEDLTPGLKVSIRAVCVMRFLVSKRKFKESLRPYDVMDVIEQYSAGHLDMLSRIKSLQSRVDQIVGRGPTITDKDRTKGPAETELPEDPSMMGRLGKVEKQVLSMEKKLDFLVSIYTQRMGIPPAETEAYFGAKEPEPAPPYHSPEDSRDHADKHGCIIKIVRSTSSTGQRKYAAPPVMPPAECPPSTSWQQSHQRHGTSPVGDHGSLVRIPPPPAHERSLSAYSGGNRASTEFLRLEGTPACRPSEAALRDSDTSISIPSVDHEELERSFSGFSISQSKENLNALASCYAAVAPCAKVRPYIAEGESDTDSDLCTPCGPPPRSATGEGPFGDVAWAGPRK
Numbers stand for hits; n = inactive; x = no result given; + = active, no number. A selection: hits, their analogues and other compounds. The true share with any hit is near 1.6%.

SMILES | KCNQ2 pot | KCNQ2 inh | Kir21 confirm | HEK293 ctr | CHO-K1 Tl ctr | KCNQ1 pot spec | KCNQ2 pot confirm | Kir21 spec | others
CC(=O)N1c2ccc(N=Cc3cc(Br)cc(Br)c3O)cc2CC1C (stereo not given) | 12 | n | n | n | n | 43 | 14 | n | KCNQ2 W236L pot=n
Cc1noc(C)c1S(=O)(=O)N1CCN(S(=O)(=O)c2ccccc2C#N)CC1 | n | n | x | x | x | x | x | x
O=C1C=CC(=O)C(C2=C3C(=O)N(CCc4ccccc4)CC(=O)N3CCC2)=C1 | n | n | 69.0% | 69.0% | x | x | x | x
CCOc1ccc(C(C)NC(=S)NC2CCCCC2)cc1 (stereo not given) | 5.4 | n | n | n | n | 27 | 20 | n | KCNQ2 W236L pot=n
COc1ccccc1N=Cc1c(C)[nH]n(-c2ccc(C)cc2C)c1=O | x | n | x | x | x | x | x | x
CC(O)CNc1nc2ccccc2n1-c1ncnc2sc3c(c12)CCC3 (stereo not given) | x | n | 78% | n | x | x | x | x
COc1cc(OC)cc(C(=O)NCCOC23CC4CC(CC(C4)C2)C3)c1 | x | n | x | x | x | x | x | x
CCc1nc(C)cn1S(=O)(=O)c1cc(F)ccc1OC | n | n | x | x | x | x | x | x
N=c1n(N)c2ccccc2n1CC(=O)c1ccc(Br)cc1 | n | n | x | x | x | x | x | x
NC(=S)N=Nc1c(O)n(CCCl)c2ccc(Br)cc12 | x | n | x | x | x | x | x | x
Cc1ccccc1C(=O)NNC(=O)C(=O)Nc1cccc(Cl)c1C | 14 | n | n | 275% | n | n | 21 | n | KCNQ2 W236L pot=n
CCOC(=O)c1ccc(N2CCN(c3ccc(F)cc3)CC2)c(NC(=O)Nc2cccc(OC)c2)c1 | x | n | x | x | x | x | x | x
O=C(CSc1nnc(-c2ccco2)n1Cc1ccccc1)c1ccccc1 | x | n | x | x | x | x | x | x
CCOC(=O)C1=NN(C(=O)c2ccc(C)cc2)C(O)(c2ccc(Cl)cc2)C1 (stereo not given) | 25 | n | n | 380% | 0.0 | n | 57 | n | KCNQ2 W236L pot=n
COc1ccc(NC(=O)CC2C(=O)N(C)C(=S)N2CCc2ccc(F)cc2)cc1 (stereo not given) | x | n | x | x | x | x | x | x
COC(=O)c1cc(CSC(=N)N)ccc1OCCC(C)C | n | n | 29% | n | x | x | x | x
CC(C)c1nc(SCC(=O)N2CCCC2)c2c(=O)n(C)c(=O)n(C)c2n1 | n | n | x | x | x | x | x | x
CCOC(=O)c1n[nH]n2c1nc(=S)c1ccccc12 | 8.2 | n | n | 391% | n | n | 43 | 1.3 | KCNQ2 W236L pot=n
NC(=NCc1ccco1)NC(=O)c1ccc(Cl)cc1 | 7 | n | n | n | 2.6 | n | 51 | n | KCNQ2 W236L pot=n
O=C(NC1CC2CCCC(C1)N2C(=O)Nc1cccc(F)c1)C1CC1 (stereo not given) | x | n | x | x | x | x | x | x
O=C(Nc1ccc(C(=O)NCCCN2CCN(c3ccc(F)cc3)CC2)cc1)C1=CSCCO1 | n | n | x | x | x | x | x | x
CCN1CCN(C(=O)CCc2nnc3ccc(N4CCC5(CC4)OCCO5)nn23)CC1 | n | n | x | x | x | x | x | x
Clc1ccccc1Cc1noc(CN2CCN(c3cnccn3)CC2)n1 | x | n | x | x | x | x | x | x
CC(C)c1nc(SCC(=O)N2CCCCCC2)c2c(=O)n(C)c(=O)n(C)c2n1 | 17 | n | n | n | 6.8 | n | 53.5 | n | KCNQ2 W236L pot=n
Cc1nn(C(=O)c2cccc([N+](=O)[O-])c2)c(C)c1Cl | x | n | x | x | x | x | x | x
SMILES | KCNQ2 pot | KCNQ2 inh | Kir21 confirm | HEK293 ctr | CHO-K1 Tl ctr | KCNQ1 pot spec | KCNQ2 pot confirm | Kir21 spec | others
Oc1ccc(Br)cc1/C=N/n1c(C2CCCCC2)n[nH]c1=S | 7.4 | n | n | n | 70 | n | n | n
CN(C(=O)C1CCC(=O)N(Cc2ccccc2F)C1)C1CCOCC1 (stereo not given) | x | n | x | x | x | x | x | x
CCOc1ccc(CN2CCC(C(=O)Nc3cccc(-c4ccn[nH]4)c3)CC2)cc1Cl | x | n | x | x | x | x | x | x
COc1cccc(N2CCN(C(=O)CSc3ccc(F)cc3)CC2)c1 | x | n | x | x | x | x | x | x
CC(C)(C)C(=O)NC(=S)NNC(=O)C(c1ccccc1)c1ccccc1 | 6.6 | n | n | 66% | n | n | n | n
CCC(C)c1ccc(NC(=O)c2ccco2)cc1 (stereo not given) | 11.8 | n | n | n | 25.7 | n | 37.7 | n | KCNQ2 W236L pot=n
Cc1cccc(C)c1NC(=O)c1nc(S(=O)(=O)Cc2ccccc2)ncc1Cl | x | n | x | x | x | x | x | x
CCc1nc(C)cn1S(=O)(=O)c1cc(C)c(OC)cc1C | n | n | x | x | x | x | x | x
Cc1cc(NCCOCCO)n2ncc(-c3ccc(Cl)cc3)c2n1 | 6.16 | n | n | n | 2.2 | n | 4.4 | n | KCNQ2 W236L pot=n
O=C(NCc1ccccc1)c1cccc(COc2ccc(Cl)cc2)c1 | x | n | x | x | x | x | x | x
Cc1c(Cl)cccc1NC(=O)C(=O)NNC(=O)c1ccccc1F | 22 | n | n | 426% | n | n | 73 | n | KCNQ2 W236L pot=n
CC(NC(=O)C1CCCCC1)c1ccc2c(c1)OCCO2 (stereo not given) | 5.7 | n | n | n | 6.0 | 39 | 8.5 | n | KCNQ2 W236L pot=n
COc1cccc(NC(=O)N(Cc2ccco2)C(C)c2cccs2)c1 (stereo not given) | n | n | x | x | x | x | x | x
COc1ccc(NC(=O)CN(C)S(=O)(=O)c2ccc3c(c2)CC(C)N3C(C)=O)cc1OC (stereo not given) | n | n | x | x | x | x | x | x
CCN(C(=O)CCCCC(=O)N(CC)c1ccccc1)c1ccccc1 | x | n | x | x | x | x | x | x
Cc1ccc2cc(C#N)c(N3CCCN(C(=S)NCCCN(C)C)CC3)nc2c1 | x | n | x | x | x | x | x | x
O=C(Nc1nnc(SCc2ccc(F)cc2)s1)c1cccnc1Cl | x | n | x | x | x | x | x | x
COc1ccc(CNC(C)CCc2ccccc2)cc1 (stereo not given) | n | n | 40.5% | n | x | x | x | x
O=C(Nc1ccccc1)Nc1nc(-c2ccc(F)cc2)cs1 | x | n | x | x | x | x | x | x
CCN(CC)C(=O)c1[nH]cnc1C(=O)NCC(=O)OCc1ccccc1 | x | n | x | x | x | x | x | x
Cc1ccc(-c2nnn(CC(=O)N(CCN3CCOCC3)C(C(=O)NC(C)(C)C)c3ccco3)n2)cc1 (stereo not given) | x | n | x | x | x | x | x | x
CCCn1c(=N)n(CC(O)c2ccc(C)cc2)c2ccccc21 (stereo not given) | n | n | 60% | n | x | x | x | x
COc1ccc(C(C(=O)NC2CCCCC2)N(Cc2cccnc2)C(=O)c2snc(C(N)=O)c2N)cc1 (stereo not given) | x | n | x | x | x | x | x | x
CCOC(=O)C1=C(COC(=O)C2CC(=O)N(c3ccc(C)cc3)C2)NC(=O)NC1C (stereo not given) | n | n | x | x | x | x | x | x
COC(=O)C1(O)CC(CC(C)C)=NN1C(=O)c1ccccc1 (stereo not given) | 8.8 | n | n | n | 8.6 | n | 23 | n | KCNQ2 W236L pot=n
Cc1nc2sc3c(c2c(=O)n1NC(=O)CCBr)CCCC3 | 6.6 | n | n | n | n | n | 11 | n | KCNQ2 W236L pot=n
CC(C)(C)c1ccc(OCCNCc2ccccc2)cc1 | x | n | x | x | x | x | x | x
O=C(NCCCN1CCCC1=O)c1ccc(NS(=O)(=O)c2cccc([N+](=O)[O-])c2)cc1 | n | n | x | x | x | x | x | x
CC(C)CC(=O)/C=C/n1c(=S)oc2ccccc21 | n | n | x | x | x | x | x | x
